For 13 compounds, growth results are on record in PubChem BioAssay (NCI).

This is part of a sample that, as a whole, favours compounds with a hit. Of some 83,000 tested, about 20% had one in any assay.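 Note: values are percent growth. 100 is the growth of untreated cells, values between 100 and 0 indicate rising inhibition; between -100 and 0 indicates cell death.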 Values without a mark were called inactive. Activity calls are given as the source filed them. How the source made its calls: active means growth percent below 10; inactive means the rest.

Some test systems named below: SR leukemia; RPMI-8226 leukemia; OVCAR-8 ovarian; OVCAR-5 ovarian; OVCAR-4 ovarian; SK-OV-3 ovarian; IGROV1 ovarian; OVCAR-3 ovarian; HS 578T breast; NCI/ADR-RES ovarian.
Common to all, as to assay: NCI-60 one-dose screen, 48 h (100 = growth as untreated, 0 = no growth, -100 = all killed)
Common to all, as to settings: 10 µM unless noted

In the case of `Cn1ccc(=O)c(C(=O)Nc2nsc3ccc([N+](=O)[O-])cc23)c1`, the growth is 55.9% with SR leukemia; 61.6% in the experiment on RPMI-8226 leukemia; 59.3% with OVCAR-8 ovarian; 84% in the experiment on OVCAR-5 ovarian; 53.4% in the experiment on OVCAR-4 ovarian; 30.8% with SK-OV-3 ovarian. The growth is 27.3% with IGROV1 ovarian, 75.6% in the experiment with OVCAR-3 ovarian, 54.7% with HS 578T breast and 68% in the experiment on NCI/ADR-RES ovarian.
`N#Cc1ccc(O)c(C2=NCC(c3cccc(Oc4ccccc4)c3)O2)c1` (stereo not given): the growth was 19.7% with SR leukemia; 28.1% in the experiment on RPMI-8226 leukemia; 12.9% in the experiment on OVCAR-8 ovarian; 55.5% in the experiment on OVCAR-5 ovarian; 18.3% in the experiment on OVCAR-4 ovarian; -1.44% (active) with SK-OV-3 ovarian. For the same compound, the growth was 19.2% in the experiment on IGROV1 ovarian, 27.3% in the experiment with OVCAR-3 ovarian, 52.6% in the experiment on HS 578T breast and 2.42% (active) in the experiment with NCI/ADR-RES ovarian.
In the case of `CN(C)CC(C)(C)C(=O)/C=C/c1ccccc1`, the growth in the experiment with SR leukemia is -16.5% [25 µM] (active); in the experiment with RPMI-8226 leukemia, -23.4% [25 µM] (active); with OVCAR-8 ovarian, -47.1% [25 µM] (active); in the experiment on OVCAR-5 ovarian, -12% [25 µM] (active); in the experiment with OVCAR-4 ovarian it was -19.5% [25 µM] (active); with SK-OV-3 ovarian, -20.1% [25 µM] (active). The growth with IGROV1 ovarian is -16.7% [25 µM] (active); in the experiment with OVCAR-3 ovarian it was -18.5% [25 µM] (active); in the experiment with HS 578T breast, -2.87% [25 µM] (active); in the experiment with NCI/ADR-RES ovarian it was -9% [25 µM] (active).
`COc1ccc2c(c1OC)CO[C@@H]2[C@H]1c2c(cc3c(c2OC)OCO3)CCN1S(=O)(=O)c1cn(C)cn1`: the growth in the experiment with SR leukemia was 23.7%; in the experiment with RPMI-8226 leukemia, 16.5%; in the experiment on OVCAR-8 ovarian, 20.4%; in the experiment on OVCAR-5 ovarian, 35.1%; in the experiment on OVCAR-4 ovarian, 51.5%; in the experiment with SK-OV-3 ovarian, 22.2%. Besides, the growth in the experiment with IGROV1 ovarian is 24.7%; with OVCAR-3 ovarian, -35.3% (active); in the experiment with HS 578T breast, 15.5%; in the experiment on NCI/ADR-RES ovarian, 3.64% (active).
As to `O=C(O)c1ccc(-n2cc(/C=N/Nc3ccccc3)c(-c3ccc(F)cc3F)n2)cc1`, the growth in the experiment with SR leukemia was 72%; with RPMI-8226 leukemia it was 50%; in the experiment with OVCAR-8 ovarian, 53.3%; in the experiment on OVCAR-5 ovarian, 57.6%; with OVCAR-4 ovarian, 80.4%; with SK-OV-3 ovarian, 89.1%. The growth is 52.6% with IGROV1 ovarian, 62.3% with OVCAR-3 ovarian, 68.6% in the experiment with HS 578T breast and 56.7% in the experiment with NCI/ADR-RES ovarian.
For the compound `CN1CCN(c2cc(Nc3cc(C4CC4)[nH]n3)nc(Nc3ccc(CC(=O)NCc4cccc(F)c4)cc3)n2)CC1`, the growth was 30.3% in the experiment with SR leukemia; 54.3% in the experiment with RPMI-8226 leukemia; 40.7% in the experiment with OVCAR-8 ovarian; 11% with OVCAR-5 ovarian; 43.9% in the experiment with OVCAR-4 ovarian; 24% in the experiment on SK-OV-3 ovarian. Further, the growth in the experiment with IGROV1 ovarian was -13.8% (active); with OVCAR-3 ovarian, 41.7%; in the experiment with HS 578T breast, -6.93% (active); in the experiment with NCI/ADR-RES ovarian it was 94.4%.
As to `O=C1/C=C/[C@@H](O)[C@@H]2C[C@@H](O)C[C@H]2/C=C/CCC[C@H](CCc2ccccc2)O1`, the growth was 9.67% (active) in the experiment on SR leukemia; 10.7% with RPMI-8226 leukemia; 14.4% in the experiment with OVCAR-8 ovarian; 19.8% in the experiment with OVCAR-5 ovarian; 24.9% with OVCAR-4 ovarian; 28.2% with SK-OV-3 ovarian. For the same compound, the growth is 14.7% with IGROV1 ovarian, -42.1% (active) in the experiment on OVCAR-3 ovarian, 47.8% in the experiment on HS 578T breast and 5.65% (active) in the experiment on NCI/ADR-RES ovarian.
For the compound `COc1cccc(CNc2ccc3ncnc(Nc4ccc(F)c(Cl)c4)c3c2)c1`, the growth in the experiment with SR leukemia is 50.5%; in the experiment with RPMI-8226 leukemia, 68.3%; in the experiment with OVCAR-8 ovarian it was 59.3%; in the experiment with OVCAR-5 ovarian it was 72.2%; with OVCAR-4 ovarian it was 60.6%; in the experiment on SK-OV-3 ovarian, 42.6%. The growth in the experiment on IGROV1 ovarian is 36.8%; with OVCAR-3 ovarian, 53.8%; in the experiment on HS 578T breast, 87.4%; in the experiment on NCI/ADR-RES ovarian, 54.7%.
As for `Cc1cc(N2CCN(CC(=O)Nc3ccc4c(ccn4C)c3)CC2)nc(N2CCCCCC2)n1`, the growth with SR leukemia was 122%; in the experiment on RPMI-8226 leukemia, 76.1%; in the experiment with OVCAR-8 ovarian it was 83.3%; in the experiment with OVCAR-5 ovarian it was 100%; with OVCAR-4 ovarian, 92.2%; in the experiment on SK-OV-3 ovarian, 84.4%. For the same compound, the growth with IGROV1 ovarian is 83.5%; with OVCAR-3 ovarian, 82.6%; in the experiment with HS 578T breast, 96.8%; in the experiment with NCI/ADR-RES ovarian it was 91.5%.
Take `O=C(c1nn(-c2ccccc2)c2c1CC(NCc1ccc(F)cc1)CC2)N1CCCCC1` (stereo not given): the growth with SR leukemia was 94.6%; in the experiment on RPMI-8226 leukemia, 110%; with OVCAR-8 ovarian, 97%; in the experiment with OVCAR-5 ovarian, 103%; with OVCAR-4 ovarian it was 99.2%; in the experiment with SK-OV-3 ovarian, 103%. The growth with IGROV1 ovarian was 97.7%; in the experiment on OVCAR-3 ovarian it was 104%; with HS 578T breast, 107%; in the experiment with NCI/ADR-RES ovarian it was 93.9%.
In the case of `O=C(CSc1oc(-c2ccccc2)nc1S(=O)(=O)c1ccccc1)Nc1ccc(F)cc1`, the growth in the experiment on SR leukemia was 83.8%; in the experiment on RPMI-8226 leukemia, 55.7%; with OVCAR-8 ovarian, 88.7%; in the experiment on OVCAR-5 ovarian it was 87.5%; with OVCAR-4 ovarian, 67.4%; in the experiment on SK-OV-3 ovarian, 95.8%. Moreover, the growth with IGROV1 ovarian was 88.9%; in the experiment on OVCAR-3 ovarian, 85.7%; in the experiment with HS 578T breast it was 97.9%; with NCI/ADR-RES ovarian, 75.3%.
`Cc1ccc(NC(=O)Cn2cc(CN3CCN(c4ccnc5cc(Cl)ccc45)CC3)nn2)cc1`: the growth in the experiment with SR leukemia is 60.2%; in the experiment on RPMI-8226 leukemia it was 64.7%; in the experiment with OVCAR-8 ovarian it was 89.8%; in the experiment on OVCAR-5 ovarian, 95.5%; in the experiment on OVCAR-4 ovarian, 76.6%; with SK-OV-3 ovarian, 68.4%. Besides, the growth with IGROV1 ovarian is 91.1%; with OVCAR-3 ovarian it was 91.3%; with HS 578T breast it was 83.2%; with NCI/ADR-RES ovarian, 89.1%.
For the compound `COc1ccc(/C=C/C(=O)c2cccc(OCCCCOc3cccc(C(=O)/C=C/c4ccc(OC)c(OC)c4)c3)c2)cc1OC`, the growth with SR leukemia is 69.4%; in the experiment with RPMI-8226 leukemia, 35.6%; in the experiment on OVCAR-8 ovarian, 68.3%; in the experiment with OVCAR-5 ovarian it was 102%; with OVCAR-4 ovarian, 32.9%; in the experiment on SK-OV-3 ovarian it was 89.6%. Also, the growth in the experiment with IGROV1 ovarian was 75.2%; in the experiment with OVCAR-3 ovarian, 80.9%; with HS 578T breast it was 78.4%; with NCI/ADR-RES ovarian, 78.1%.
